Assay results reported in PubChem BioAssay AID504834 (National Center for Advancing Translational Sciences (NCATS), 2011).
About 22,000 (6.9%) of roughly 320,000 compounds were called active. Another 27% or so got no clear call; they are omitted. What follows is part of a selection rich in actives, with near analogues and random picks from the rest. Unmarked numbers belong to inactive results. The call rests on the fitted dose curve; in most records, active means well fitted inhibition curve with a large enough effect; inconclusive means small, poorly fitted or top-dose-only effect, or another doubt; inactive means no such curve, though single readings can be large or run the other way.

Assay: Primary qHTS for delayed death inhibitors of the malarial parasite plastid, 96 hour incubation
Conditions: P. falciparum luciferase reporter growth; series mostly up to 28.7 µM; activity change, negative = inhibition: at the top concentration
Outline: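 96 h incubation, 37 C, 5% CO2, of luciferase-reporter P. falciparum-infected RBCs (2% hematocrit, 0.05% parasitemia final) with test compounds; endpoint luminescence.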
On the % scale 0 is the no-effect control and ±100 the full control effect; potency means the concentration at half of the fitted maximal effect.

| Structure (SMILES) | activity change, negative = inhibition | Potency |
| --- | --- | --- |
| O=C(CN1C(=O)NC2(CCCCCC2)C1=O)NCc1cccs1 | 24.4% |  |
| O=C(Nc1cccc(C(F)(F)F)c1)c1cc(Br)cc(Br)c1O |  | 15.1 µM (active) |
| COc1cccc(NC(=O)N2C3CCCC2CC(NC(C)=O)C3)c1 (stereo not drawn) | -17.1% |  |
| CC1CC(NC(=O)/C(C#N)=C/c2ccc[nH]2)CC(C)(C)C1 (stereo not drawn) |  | 3.29 µM (active) |
| N/C(=N\S(=O)(=O)c1ccc(Cl)cc1)N1CCOCC1 | -3.64% |  |
| CSc1sc(C(=O)NNC(=O)c2ccc(Cl)cc2)c2c1C=CCC2 | -3.23% |  |
| Oc1ccc(Cl)c2c1CCC2 | -18% |  |
| CC1(c2nnc(Cc3ccccc3)o2)CC(c2ccccc2F)=NO1 (stereo not drawn) | 67.6% |  |
| CC(=O)Nc1ccc(OCC(O)CN2CCN(c3ccccc3Cl)CC2)cc1 (stereo not drawn) |  | 3.7 µM (active) |
| O=C(COC(=O)Cn1[nH]c(=O)c2ccccc2c1=O)Nc1c(Cl)cccc1C(F)(F)F | 34.6% |  |
| COC(=O)c1cc2c(N)c(C(=O)c3ccc(Cl)cc3)sc2nc1C(OC)OC | -24.3% |  |
| O=c1cc(CO)oc(CN2CCC(Cc3ccccc3)CC2)c1O | -8.24% |  |
| CCOc1ccc(NS(=O)(=O)c2ccc(C(=O)NCC(c3ccccc3OC)N3CCCC3)cc2)cc1 (stereo not drawn) |  | 14.7 µM (active) |
| CCNS(=O)(=O)c1ccc(NC(=O)Nc2cccc(C(F)(F)F)c2)cc1 | 14.7% |  |
| C=CCOc1ccc(/C=C2/C(=O)ON=C2C)cc1OCC | 2.1% |  |
| CCCNS(=O)(=O)c1ccc2c(c1)CCCN2C(C)=O | 94.1% |  |
| CCOC(=O)c1cnc(COc2ccccc2Cl)[nH]c1=O | 30.2% |  |
| CC(C)Oc1ccc(/C=N/NC(=O)c2nnn(-c3nonc3N)c2CN(C)C2CCCCC2)cc1 | 38.5% |  |
| COc1ccc(CC(=O)Nc2c3c(nn2-c2cccc(Cl)c2)CS(=O)C3)cc1 (stereo not drawn) |  | 1.47 µM (active) |
| CCC(C)C(N=C1NS(=O)(=O)c2ccccc21)C(=O)N1CCC(C)CC1 (stereo not drawn) | 80.9% |  |
| Cc1cn([C@H]2CC(F)[C@@H](CO)O2)c(=O)[nH]c1=O (stereo partly drawn) | 0.0378% |  |
| Cc1ccc(-n2ncc3c2CCCC3NC(=O)c2cnccn2)cc1C (stereo not drawn) | 27.8% |  |
| COc1ccc(/C=C2\N=C3CCCN3C2=O)cc1 | 43.5% |  |
| Cc1cccc(C(=O)Nc2ccc(C(=O)N/N=C/c3cccc(C)n3)cc2)c1 | 41.4% |  |
| C/C(=N\NC(=O)c1cc(-c2ccc(O)cc2)nc2ccccc12)c1cccnc1 |  | 9.28 µM (active) |
| COc1ccc(C(=O)c2c(C)c(CCC#N)n3ccccc23)c(OC)c1 | -23.2% |  |
| COc1cccc(NC(=S)NCCCN2CCOCC2)c1 | 19.1% |  |
| Cc1cc(C)c(NC(=O)CN2C(=O)NC(Cc3ccccc3)C2=O)c(C)c1 (stereo not drawn) | 11% |  |
